A selection: hits, their analogues and other compounds. The true share with any hit is near 3.9%.
MITF TRPM1 HTS: increases MITF-driven TRPM1 promoter luciferase signal; SK-MEL-5 TRPM1-promoter luciferase, 24 h; % of positive control, neutral wells = 0; activation, % at 12.5 µM; 0.75% of 300,000 active; AID 588334;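 active means mean activation of at least 80% with every replicate also reaching 80%; inconclusive means mean reaches 80% but some replicate falls short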;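 further: 0% = neutral control wells and 100% = parthenolide positive control wells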
HSF1 inhib: HSF1 inhibition. NIH3T3-HGL HSE-luciferase, MG132-induced, luminescence 8 h; stronger effect = lower value. 0.77% of 300,000 active. AID 2098. activity change, negative = inhibition, % at 7.5 µM (by protocol);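 active means more than half of replicate wells show activity change below -50%, luminescence cut by over half; inconclusive means some wells, but at most half, below -50%; inactive means no replicate well below -50%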;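 further: luciferase reports HSF-1 transcriptional activity via heat shock element; 0% = median of DMSO wells and -100% = zero luminescence signal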
HSF-1 act: increases HSF-1 driven luciferase reporter signal; activation, % at 9 µM; 1.7% of 300,000 active; NIH3T3-HGL HSF-1 luciferase reporter, MG132, 8 h; 100% = twice DMSO control signal;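 active means mean replicate activation of at least 50% with a set share of replicates each reaching 50%; inconclusive means only one of those two conditions met; inactive means mean below 50% and too few replicates reaching it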;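 further: 0% = median of the neutral control wells and 100% = twice that signal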
esBAF inh: blocks esBAF chromatin remodeling in mouse ES cells. Bmi1-luciferase knock-in reporter, 24 h; 100% = twice the neutral-well signal. reporter increase, % at 12.5 µM. 2% of 350,000 active. AID 602393; in the data active means activation above about 40%; inconclusive means no clear call, values can overlap the other calls;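 further: 0% = median of the plate's neutral control wells and 100% = double that signal; a rise in the Bmi1 reporter signal indicates esBAF inhibition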
Wnt act: Wnt/beta-catenin pathway activation; activation, % at 9.35 µM; 1.2% of 300,000 active; Wnt/beta-catenin reporter cell assay, activator, plate reader; in the data active means activation above about 30%, passing the limit was not always enough; inconclusive means no clear call, values can overlap the other calls;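 further: 0% = neutral control wells and 100% = positive control wells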
Starred values were filed as active, the others as inactive; ? = inconclusive; / = not tested or not shown.

SMILES	MITF TRPM1 HTS	HSF1 inhib	HSF-1 act	esBAF inh	Wnt act
CNc1nc(SC(C)C(=O)Nc2ccc(Cl)c(Cl)c2)nc(N2CCOCC2)n1 (stereo unspecified)	2	12	68*	-7	-2
CN(/C(=N\S(=O)(=O)c1ccccc1)C(F)(F)F)c1ccccc1	/	-56*	-64	-6	/
O=C(Nc1cccc(F)c1)Nc1ccc2c(c1)OCO2	?	11	23	50*	?
O=[N+]([O-])c1ccc(-c2cnc3ccccc3n2)cc1	/	21	35	55*	4
COc1cc2[nH]c(C(=O)Nc3ccc4c(c3)OCCO4)cc2c(OC)c1OC	-22	-34	-37	5	4
O=[N+]([O-])c1cccc(N/N=C/c2ccc(N3CCOCC3)cc2)c1	127*	-1	30	66*	13
C[C@H](CO)N1C[C@H](C)[C@H](CN(C)C(=O)Nc2ccc(C(F)(F)F)cc2)Oc2ccc(NS(=O)(=O)c3cccs3)cc2CC1=O	/	/	/	2	/
C[C@H]1CCCCO[C@H](CN(C)Cc2ccc(C(=O)O)cc2)[C@@H](C)CN([C@@H](C)CO)C(=O)c2cc(NC(=O)NC3CCCCC3)ccc2O1	/	/	/	-3	/
Oc1ccc(Cc2ccccc2)c2cccnc12	/	/	/	-32	-1
COc1cccc(C(=O)N2C[C@@H]3[C@H](c4ccccc42)[C@H](CO)N3C(=O)NC(C)C)c1	/	/	/	-1	/
Cc1ccc(N=Cc2sc(O)c3ccccc23)cc1	/	0	16	94*	84*
O=C1CCc2cc(NS(=O)(=O)c3ccc(F)cc3)cc3c2N1CC3	3	8	20	/	-3
CCCOc1ccc(/C=N/Nc2ccccc2[N+](=O)[O-])c(O)c1	-55	-69*	-75	/	-2
O=C(C[C@@H]1C[C@H]2c3cc(NC(=O)c4cccnc4)ccc3O[C@H]2[C@@H](CO)O1)NCc1cccc(F)c1	/	/	/	-1	/
O=[N+]([O-])c1ccc(Nc2ccc(F)cc2)cc1	/	-81*	-84	9	-1
COc1ccc(-c2ccc(C(=O)NCc3cccs3)c3occc23)c(C)c1	/	/	/	72*	1
CC(=O)N1[C@@H]2Cn3c(ccc(-c4ccccc4)c3=O)[C@H]1[C@@H](C(=O)NCC1CC1)[C@@H]2CO	/	/	/	5	/
O=C(Nc1ccc(OCc2ccccc2)cc1)c1cccs1	/	-2	40	68*	17
Cc1noc(C)c1NC(=O)N(C)C[C@@H]1Oc2ccc(NS(C)(=O)=O)cc2C(=O)N([C@@H](C)CO)C[C@H]1C	/	/	/	-5	/
CCN(CC)c1ccc(NC(=O)c2cnn(CC)c2)cc1	14	-7	0	54*	/
C[C@@H]1CN([C@H](C)CO)C(=O)Cc2cc(NS(=O)(=O)c3ccc(Cl)cc3)ccc2O[C@@H]1CN(C)Cc1ccncc1	/	/	/	1	/
O=C(COc1ccc(F)cc1)Nc1nccs1	?	13	39	28	17
Cc1cc2nc(-c3ccccc3)c(Cc3cccc(F)c3)n2c(C)c1Br	/	/	/	10	1
O=c1oc(CCCO)cc2ccc(C#Cc3cccnc3)cc12	46	/	/	30	22
CC(=O)c1cc(Cl)ccc1OCC(=O)NC1CCCC1	50	/	/	52*	-3
SMILES	MITF TRPM1 HTS	HSF1 inhib	HSF-1 act	esBAF inh	Wnt act
COC(=O)C[C@@H]1C[C@H]2c3cc(NC(=O)Nc4ccc(C(F)(F)F)cc4)ccc3O[C@H]2[C@H](CO)O1	/	/	/	0	/
Nc1nc(CSc2nc3ccccc3[nH]2)cs1	50	6	0	27	/
COc1ccc(NC(=S)Nc2ccccn2)c(OC)c1	/	13	38	69*	55*
O=C(COC(=O)C1CCN(S(=O)(=O)c2cccc3cccnc23)CC1)c1ccc([N+](=O)[O-])cc1	-9	61	107*	/	/
CNC(=O)c1nnsc1S(=O)(=O)c1ccc(Cl)cc1	-84	102	158*	10	-6
CC(C)(C)Nc1nc(Nc2ccc([N+](=O)[O-])cc2)nc(NC(C)(C)C)n1	/	-4	-18	1	-3
COc1ccc(N)c2c1C(=O)c1ccccc1C2=O	10	31	54*	/	/
O=C(c1cccnc1)N1CC[C@@H]2[C@@H](CO)Nc3ccc(-c4ccc(F)cc4)cc3[C@@H]21	/	/	/	-2	/
O=C(Nc1cccc(Cl)c1)Nc1cccc(Cl)c1	46	10	-2	5	4

Bioassay records (PubChem BioAssay)
